Screening data (PubChem)
Only a sample is shown.
aSyn 5UTR act – Activators working through SNCA 5'UTR binding (MLPCN); alpha-synuclein 5'UTR reporter, activators screen; activity score, % (tested at 7.5 µM), hits read low; 300,000 compounds, 7.1% hits; AID 1814; in the data active = activity score below about -60%
* hit, by the source's call.

What do the screens show for `CCOC(=O)c1snc(-c2ccc(F)cc2)c1N`?
aSyn 5UTR act: -130*

How did CN(CC(=O)Nc1cccc(F)c1)C(=O)CCCNC(=O)c1ccc(Cl)cc1 do in these assays?
aSyn 5UTR act: -91*

How did COc1ccc(C(C(=O)NC2CCCCC2)N(C(=O)CCl)c2cccc(Cl)c2)cc1 (configuration not stated) do in these assays?
aSyn 5UTR act: -74*

What do the screens show for `CCc1ccc(NC(=O)[C@H](C)NC(=O)C2CCN(C(=O)[C@@H](N)C(C)C)CC2)cc1`?
aSyn 5UTR act: -110*

What do the screens show for `CCN(CC)CCN1C(=O)/C(=C\c2ccc(Cl)c([N+](=O)[O-])c2)SC1=Nc1ccc(OC)cc1`?
aSyn 5UTR act: 74

How did Cc1[nH]nc2nc(SCC(=O)NCCC3=CCCCC3)n(-c3ccc(Br)cc3)c(=N)c12 do in these assays?
aSyn 5UTR act: 75

What do the screens show for `Cc1cccc2cc(C#N)c(SCC#N)nc12`?
aSyn 5UTR act: 85

Results for O=C(Nc1nccs1)c1cc2c(s1)-c1ccccc1OC2 ?
aSyn 5UTR act: -218*

Results for CCCOc1ccc(-c2csc3nc[nH]c(=O)c23)cc1 ?
aSyn 5UTR act: -159*

Results for N#C/C(=C\C=C\c1ccccc1[N+](=O)[O-])C(=O)NCc1ccccc1 ?
aSyn 5UTR act: -291*

How did c1ccc(OCCOc2ncnc3ccccc23)cc1 do in these assays?
aSyn 5UTR act: -184*

What do the screens show for `Cc1ccc(O)c(C(=O)c2cnn(-c3ccccc3)c2)c1`?
aSyn 5UTR act: -68*

Results for O=C(Nc1nc(-c2ccc3c(c2)OCO3)cs1)C1CC1 ?
aSyn 5UTR act: -184*

What do the screens show for `CCN(CC)c1ccc(NC(=O)c2ccccc2F)cc1`?
aSyn 5UTR act: -411*

How did COc1cc(NC(=O)c2cc(-c3ccccc3Cl)on2)cc(OC)c1OC do in these assays?
aSyn 5UTR act: -76*

Results for COC(=O)/C(C#N)=C/c1c(N2CCN(c3ccccc3)CC2)nc2ccccn2c1=O ?
aSyn 5UTR act: -65*

Results for CC(C)Sc1nnc(-c2c[nH]c3ccccc23)n1C ?
aSyn 5UTR act: -111*

How did COc1ccc2cc(C(N)=O)c(=Nc3ccc(C)cc3)oc2c1 do in these assays?
aSyn 5UTR act: -62*

What do the screens show for `COc1ccc(/C=C/c2ccc3c(Br)ccc(O)c3n2)cc1`?
aSyn 5UTR act: -151*

What do the screens show for `CCCc1ccc(OC(=O)c2ccc(O)cc2Cl)cc1`?
aSyn 5UTR act: -63*

What do the screens show for `COc1cccc(Cn2c(=O)sc3ccccc3c2=O)c1`?
aSyn 5UTR act: -79*

What do the screens show for `CC(C)=C1C2C=CC1C1C(=O)N(c3ccc4c(c3)OCO4)C(=O)C21` (configuration not stated)?
aSyn 5UTR act: -86*

How did CC(C)c1ccc(/C=N/Nc2ccc(C(=O)O)cc2)cc1 do in these assays?
aSyn 5UTR act: 85

How did COc1ccc2cc(CCNC(=O)c3ccco3)c(=O)[nH]c2c1 do in these assays?
aSyn 5UTR act: -117*

How did CCN1CCN(c2ccc(NC(=O)c3cccc(F)c3)cc2Cl)CC1 do in these assays?
aSyn 5UTR act: -82*

Results for O=C(NC(=S)N(CCc1ccccc1)CCc1ccccc1)c1ccco1 ?
aSyn 5UTR act: 51

What do the screens show for `CC(=O)OCCc1c2ccccc2c(CCCN(C)C)c2ccccc12`?
aSyn 5UTR act: 103

How did CC1Cc2cc(/C(O)=C3/C(=O)C(=O)N(Cc4ccco4)C3c3cccs3)ccc2O1 (configuration not stated) do in these assays?
aSyn 5UTR act: -82*

Results for S=C1c2ccccc2CN1c1ccccc1 ?
aSyn 5UTR act: -64*

What do the screens show for `O=C(Nc1cccc(C(F)(F)F)c1)Oc1ccc(Cl)c2cccnc12`?
aSyn 5UTR act: 75

How did Cc1cc[n+](C2=C([O-])c3ccccc3C(=O)/C2=N\S(=O)(=O)c2cccs2)cc1C do in these assays?
aSyn 5UTR act: 74

How did O=C(Nc1ccc(Cl)cc1)Nc1ccccn1 do in these assays?
aSyn 5UTR act: -167*

How did O=C(/C=C/c1cccnc1)c1ccc(NC(=O)c2cccc(Br)c2)cc1 do in these assays?
aSyn 5UTR act: -103*

What do the screens show for `COc1ccc(C(=O)Cc2cc3cccc(OC)c3oc2=O)cc1`?
aSyn 5UTR act: -79*

How did c1cn2cc(CSC3CCCCC3)nc2s1 do in these assays?
aSyn 5UTR act: -130*

Results for Cc1ncsc1C(=O)Nc1nc2c(s1)CC(C)CC2 (configuration not stated) ?
aSyn 5UTR act: -126*

How did COc1ccc(C2CC(c3ccc4ccccc4c3OC(C)=O)=NN2C(C)=O)cc1 (configuration not stated) do in these assays?
aSyn 5UTR act: -203*

How did COc1ccc(-c2cn3cccnc3n2)cc1Br do in these assays?
aSyn 5UTR act: -66*

Results for Nc1nc(-c2ccccc2)cn1/N=C/c1ccccc1 ?
aSyn 5UTR act: -138*

How did COc1cccc2sc3ccc(NCc4ccc5c(c4)OCO5)cc3c(=O)c12 do in these assays?
aSyn 5UTR act: -63*

How did CCNC(=S)N/N=C/c1cc(C)n(-c2ccc(Cl)cc2)c1C do in these assays?
aSyn 5UTR act: -125*

Results for CCS(=O)(=O)c1ccc(N=Nc2ccc(O)c3ncccc23)c(OC)c1 ?
aSyn 5UTR act: 78

What do the screens show for `O=C(N/N=C/c1ccc(OCc2ccccc2)cc1)c1ccncc1`?
aSyn 5UTR act: -164*

What do the screens show for `O=C(Nc1ccc(Br)cc1)Nc1ccccc1Cl`?
aSyn 5UTR act: -129*

What do the screens show for `CCOc1ncccc1C(=O)Nc1nc(SC)ns1`?
aSyn 5UTR act: -108*
